# Assay results from article PMC7862700, “An all-to-all approach to the identification of sequence-specific readers for epigenetic DNA modifications on cytosine”.
# Tests used:
# Test in all cases: DAPPL (digital affinity profiling via proximity ligation, sequencing); 10 mM Tris-HCl pH 7.5, 50 mM NaCl, 1 mM DTT, 4% glycerol, room temperature, 30 min; GST-TFs on glutathione beads, 16-mer random dsDNA library, 0.1% formaldehyde crosslink after washing; high values mean tight binding
# FEV = molecular target: T1, FEV (Homo sapiens, UniProt Q99581 1-238); conditions: protein: recombinant; tags: N-terminal GST; dsDNA, one strand shown
# T1 sequence: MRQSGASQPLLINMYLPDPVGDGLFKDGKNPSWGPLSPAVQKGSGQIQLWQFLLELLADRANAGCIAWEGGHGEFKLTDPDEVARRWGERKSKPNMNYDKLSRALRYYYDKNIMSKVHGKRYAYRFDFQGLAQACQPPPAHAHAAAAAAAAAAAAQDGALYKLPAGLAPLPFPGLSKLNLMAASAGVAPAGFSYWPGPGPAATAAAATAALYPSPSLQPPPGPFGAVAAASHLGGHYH
# Summary of the method: (§1)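 In yeast, human transcription factors were expressed with a GST fusion, then pulled down on glutathione beads and given DNA barcodes. Pooled with a tag-only sample, they were exposed to 200 nmole of a 16-mer random double-stranded DNA library (Tris/NaCl/DTT/glycerol buffer, room temperature, 30 min), washed, crosslinked with 0.1% formaldehyde, proximity-ligated using BsaI/T4 ligase for 1 h at 37 °C, PCR-amplified and read on an Illumina NextSeq500. Each hexamer's frequency of reads for a factor, divided by the matching frequency for the tag-only sample, gives the binding signal.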
# ETV5 = ETV5 (Homo sapiens, UniProt P41161 1-510); conditions: protein: recombinant; tags: N-terminal GST; dsDNA, one strand shown
# Summary of the method: as §1
# HSF1 = HSF1 (Homo sapiens, UniProt Q00613 1-529); conditions: protein: recombinant; tags: N-terminal GST; chain copies: 3; dsDNA, one strand shown
# Summary of the method: as §1
# SPIC = molecular target: T2, SPIC (Homo sapiens, UniProt Q8N5J4 1-248); conditions: protein: recombinant; tags: N-terminal GST; dsDNA, one strand shown
# T2 sequence: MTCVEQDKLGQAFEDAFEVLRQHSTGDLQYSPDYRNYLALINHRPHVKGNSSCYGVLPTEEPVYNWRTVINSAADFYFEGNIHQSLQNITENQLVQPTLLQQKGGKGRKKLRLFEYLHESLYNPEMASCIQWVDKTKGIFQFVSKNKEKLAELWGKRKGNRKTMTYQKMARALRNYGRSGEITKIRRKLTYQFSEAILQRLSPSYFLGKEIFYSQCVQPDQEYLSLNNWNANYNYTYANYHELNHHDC
# Summary of the method: as §1
# ELF4 = ELF4 (Homo sapiens, UniProt Q99607 1-663); conditions: protein: recombinant; tags: N-terminal GST; dsDNA, one strand shown
# Summary of the method: as §1
# ELK4 = molecular target: T3, ELK4 (Homo sapiens, UniProt P28324-2 1-405); conditions: protein: recombinant; tags: N-terminal GST; dsDNA, one strand shown
# T3 sequence: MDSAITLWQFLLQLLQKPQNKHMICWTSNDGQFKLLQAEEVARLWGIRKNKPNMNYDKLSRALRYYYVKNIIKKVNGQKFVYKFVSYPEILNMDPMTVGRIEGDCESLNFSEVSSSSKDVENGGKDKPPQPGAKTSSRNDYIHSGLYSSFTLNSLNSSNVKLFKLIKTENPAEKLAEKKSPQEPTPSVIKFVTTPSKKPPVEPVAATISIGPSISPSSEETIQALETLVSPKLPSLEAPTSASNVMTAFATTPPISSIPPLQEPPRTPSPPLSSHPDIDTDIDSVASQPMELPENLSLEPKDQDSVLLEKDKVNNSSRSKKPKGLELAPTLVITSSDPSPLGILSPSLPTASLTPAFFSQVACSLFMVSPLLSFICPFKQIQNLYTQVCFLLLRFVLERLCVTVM
# Summary of the method: as §1
# ETV2 = molecular target: T4, ETV2 (Homo sapiens, UniProt O00321 1-342); conditions: protein: recombinant; tags: N-terminal GST; dsDNA, one strand shown
# T4 sequence: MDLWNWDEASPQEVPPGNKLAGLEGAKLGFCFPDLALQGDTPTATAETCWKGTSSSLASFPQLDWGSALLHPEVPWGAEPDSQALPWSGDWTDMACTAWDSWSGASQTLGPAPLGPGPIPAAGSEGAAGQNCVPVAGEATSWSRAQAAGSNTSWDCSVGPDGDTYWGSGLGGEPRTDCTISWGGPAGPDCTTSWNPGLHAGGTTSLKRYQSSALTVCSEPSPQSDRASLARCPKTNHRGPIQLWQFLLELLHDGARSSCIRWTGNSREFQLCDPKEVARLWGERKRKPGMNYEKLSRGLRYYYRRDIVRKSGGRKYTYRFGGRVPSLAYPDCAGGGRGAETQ
# Summary of the method: as §1
# ELF3 = molecular target: T5, ELF3 (Homo sapiens, UniProt P78545 1-371); conditions: protein: recombinant; tags: N-terminal GST; dsDNA, one strand shown
# T5 sequence: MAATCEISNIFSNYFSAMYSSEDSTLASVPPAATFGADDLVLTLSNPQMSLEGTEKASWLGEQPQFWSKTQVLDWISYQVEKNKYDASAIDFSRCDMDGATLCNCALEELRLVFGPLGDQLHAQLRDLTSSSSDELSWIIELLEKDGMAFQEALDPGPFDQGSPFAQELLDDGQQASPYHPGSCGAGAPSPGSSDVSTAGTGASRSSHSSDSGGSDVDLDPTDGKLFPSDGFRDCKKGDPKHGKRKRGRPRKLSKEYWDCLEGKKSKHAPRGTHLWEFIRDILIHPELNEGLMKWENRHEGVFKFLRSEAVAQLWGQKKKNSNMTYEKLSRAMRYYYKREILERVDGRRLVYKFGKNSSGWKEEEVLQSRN
# Summary of the method: as §1
# CRX = CRX (Homo sapiens, UniProt O43186 1-299); conditions: protein: recombinant; tags: N-terminal GST; dsDNA, one strand shown
# Summary of the method: as §1
# ETV1 = ETV1 (Homo sapiens, UniProt P50549 1-477); conditions: protein: recombinant; tags: N-terminal GST; dsDNA, one strand shown
# Summary of the method: as §1
# ERF = molecular target: T6, ERF (Homo sapiens, UniProt P50548 1-548); conditions: protein: recombinant; tags: N-terminal GST; dsDNA, one strand shown
# T6 sequence: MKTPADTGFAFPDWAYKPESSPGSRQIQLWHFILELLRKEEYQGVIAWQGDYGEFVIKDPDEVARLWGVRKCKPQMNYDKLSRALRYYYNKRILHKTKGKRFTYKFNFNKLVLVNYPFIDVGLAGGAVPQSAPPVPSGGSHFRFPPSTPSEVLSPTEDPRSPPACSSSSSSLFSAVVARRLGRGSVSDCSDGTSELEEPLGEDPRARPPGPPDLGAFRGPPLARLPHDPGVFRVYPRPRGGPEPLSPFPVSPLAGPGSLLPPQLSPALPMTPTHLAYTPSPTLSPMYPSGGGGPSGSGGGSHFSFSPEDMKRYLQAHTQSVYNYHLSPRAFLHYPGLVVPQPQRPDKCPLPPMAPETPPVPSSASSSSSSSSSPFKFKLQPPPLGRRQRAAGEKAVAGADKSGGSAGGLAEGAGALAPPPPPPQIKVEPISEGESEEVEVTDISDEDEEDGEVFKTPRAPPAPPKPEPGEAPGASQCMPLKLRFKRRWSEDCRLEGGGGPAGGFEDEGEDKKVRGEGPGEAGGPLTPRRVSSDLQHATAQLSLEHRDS
# Summary of the method: as §1
# ETV3L = molecular target: T7, ETV3L (Homo sapiens, UniProt Q6ZN32 1-361); conditions: protein: recombinant; tags: N-terminal GST; dsDNA, one strand shown
# T7 sequence: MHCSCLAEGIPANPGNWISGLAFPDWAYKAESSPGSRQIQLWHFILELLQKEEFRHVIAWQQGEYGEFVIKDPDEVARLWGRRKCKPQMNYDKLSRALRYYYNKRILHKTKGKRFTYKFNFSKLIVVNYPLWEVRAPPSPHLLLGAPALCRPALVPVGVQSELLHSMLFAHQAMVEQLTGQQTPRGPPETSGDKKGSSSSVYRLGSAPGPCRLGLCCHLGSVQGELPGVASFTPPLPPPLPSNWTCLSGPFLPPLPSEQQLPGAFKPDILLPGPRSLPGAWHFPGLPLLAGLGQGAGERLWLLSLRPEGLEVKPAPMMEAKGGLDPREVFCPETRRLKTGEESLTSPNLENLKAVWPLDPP
# Summary of the method: as §1
# ETS2 = molecular target: T8, ETS2 (Homo sapiens, UniProt P15036 1-469); conditions: protein: recombinant; tags: N-terminal GST; dsDNA, one strand shown
# T8 sequence: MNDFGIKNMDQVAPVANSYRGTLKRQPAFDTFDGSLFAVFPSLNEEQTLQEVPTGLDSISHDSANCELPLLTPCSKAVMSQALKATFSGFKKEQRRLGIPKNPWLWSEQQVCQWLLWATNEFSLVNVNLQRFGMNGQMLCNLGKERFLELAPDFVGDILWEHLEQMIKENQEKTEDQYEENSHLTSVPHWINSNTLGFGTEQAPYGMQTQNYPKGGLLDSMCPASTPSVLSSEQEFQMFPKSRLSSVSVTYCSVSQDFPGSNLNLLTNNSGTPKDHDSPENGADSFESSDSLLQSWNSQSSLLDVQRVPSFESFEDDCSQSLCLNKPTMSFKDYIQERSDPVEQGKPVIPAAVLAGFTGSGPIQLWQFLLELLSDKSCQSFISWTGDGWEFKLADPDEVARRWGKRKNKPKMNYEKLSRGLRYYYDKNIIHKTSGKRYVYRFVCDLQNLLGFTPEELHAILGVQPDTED
# Summary of the method: as §1
# SPDEF = molecular target: T9, SPDEF (Homo sapiens, UniProt O95238 1-335); conditions: protein: recombinant; tags: N-terminal GST; dsDNA, one strand shown
# T9 sequence: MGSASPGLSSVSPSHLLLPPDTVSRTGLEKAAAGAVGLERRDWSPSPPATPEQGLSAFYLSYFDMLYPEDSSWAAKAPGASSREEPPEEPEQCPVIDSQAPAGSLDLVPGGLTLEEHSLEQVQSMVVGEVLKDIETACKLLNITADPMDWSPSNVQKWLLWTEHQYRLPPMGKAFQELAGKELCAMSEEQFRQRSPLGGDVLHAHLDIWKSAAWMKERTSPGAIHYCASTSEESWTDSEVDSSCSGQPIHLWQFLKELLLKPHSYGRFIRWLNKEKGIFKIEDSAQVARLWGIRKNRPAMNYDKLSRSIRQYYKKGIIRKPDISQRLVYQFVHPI
# Summary of the method: as §1
# ETV7 = molecular target: T10, ETV7 (Homo sapiens, UniProt Q9Y603 1-341); conditions: protein: recombinant; tags: N-terminal GST; dsDNA, one strand shown
# T10 sequence: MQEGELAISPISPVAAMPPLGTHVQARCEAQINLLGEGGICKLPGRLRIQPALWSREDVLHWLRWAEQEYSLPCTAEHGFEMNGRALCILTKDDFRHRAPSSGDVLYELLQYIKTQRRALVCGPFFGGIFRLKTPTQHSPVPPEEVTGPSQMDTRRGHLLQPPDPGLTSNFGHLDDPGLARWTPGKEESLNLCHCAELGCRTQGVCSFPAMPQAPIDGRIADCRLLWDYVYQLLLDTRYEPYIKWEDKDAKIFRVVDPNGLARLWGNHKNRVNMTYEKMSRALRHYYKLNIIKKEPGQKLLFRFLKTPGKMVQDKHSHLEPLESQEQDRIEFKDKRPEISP
# Summary of the method: as §1
# ELF5 = molecular target: T11, ELF5 (Homo sapiens, UniProt Q9UKW6-2 1-255); conditions: protein: recombinant; tags: N-terminal GST; dsDNA, one strand shown
# T11 sequence: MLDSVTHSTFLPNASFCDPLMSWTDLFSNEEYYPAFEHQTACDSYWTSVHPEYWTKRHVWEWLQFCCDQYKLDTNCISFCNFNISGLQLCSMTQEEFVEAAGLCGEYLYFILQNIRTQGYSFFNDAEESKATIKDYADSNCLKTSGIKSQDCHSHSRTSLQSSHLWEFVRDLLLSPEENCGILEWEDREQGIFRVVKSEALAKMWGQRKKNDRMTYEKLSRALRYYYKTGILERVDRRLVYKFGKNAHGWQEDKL
# Summary of the method: as §1
# ETV3 = molecular target: T12, ETV3 (Homo sapiens, UniProt P41162-2 1-143); conditions: protein: recombinant; tags: N-terminal GST; dsDNA, one strand shown
# T12 sequence: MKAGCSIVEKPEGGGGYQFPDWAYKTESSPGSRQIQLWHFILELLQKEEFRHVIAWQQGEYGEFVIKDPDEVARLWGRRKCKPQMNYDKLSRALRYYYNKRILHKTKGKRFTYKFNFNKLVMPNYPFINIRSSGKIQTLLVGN
# Summary of the method: as §1
# ETV6 = ETV6 (Homo sapiens, UniProt P41212 1-452); conditions: protein: recombinant; tags: N-terminal GST; dsDNA, one strand shown
# Summary of the method: as §1
# HSF1, sequence (Q00613 whole entry): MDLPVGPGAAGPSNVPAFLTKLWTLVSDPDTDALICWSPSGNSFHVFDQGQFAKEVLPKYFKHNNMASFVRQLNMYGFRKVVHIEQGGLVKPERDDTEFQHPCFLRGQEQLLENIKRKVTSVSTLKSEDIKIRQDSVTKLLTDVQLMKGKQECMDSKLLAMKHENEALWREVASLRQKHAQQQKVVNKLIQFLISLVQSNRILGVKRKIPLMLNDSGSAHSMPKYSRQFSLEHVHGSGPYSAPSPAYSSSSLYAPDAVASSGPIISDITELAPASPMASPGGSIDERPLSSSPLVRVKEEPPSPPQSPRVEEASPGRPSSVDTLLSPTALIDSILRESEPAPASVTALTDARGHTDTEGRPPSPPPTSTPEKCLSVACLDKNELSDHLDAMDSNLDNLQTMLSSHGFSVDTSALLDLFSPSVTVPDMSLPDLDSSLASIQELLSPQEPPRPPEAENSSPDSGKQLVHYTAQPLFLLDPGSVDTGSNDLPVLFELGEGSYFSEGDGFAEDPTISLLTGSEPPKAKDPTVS
# CRX, sequence (O43186 whole entry): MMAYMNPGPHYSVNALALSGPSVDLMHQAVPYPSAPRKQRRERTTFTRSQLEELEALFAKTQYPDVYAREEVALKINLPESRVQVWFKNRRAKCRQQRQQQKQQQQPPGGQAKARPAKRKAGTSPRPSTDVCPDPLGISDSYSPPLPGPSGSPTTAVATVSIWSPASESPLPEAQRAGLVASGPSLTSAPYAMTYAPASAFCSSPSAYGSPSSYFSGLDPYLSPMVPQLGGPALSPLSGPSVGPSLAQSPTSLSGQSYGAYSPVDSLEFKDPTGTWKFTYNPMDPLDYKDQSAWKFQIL
# ETV6, sequence (P41212 whole entry): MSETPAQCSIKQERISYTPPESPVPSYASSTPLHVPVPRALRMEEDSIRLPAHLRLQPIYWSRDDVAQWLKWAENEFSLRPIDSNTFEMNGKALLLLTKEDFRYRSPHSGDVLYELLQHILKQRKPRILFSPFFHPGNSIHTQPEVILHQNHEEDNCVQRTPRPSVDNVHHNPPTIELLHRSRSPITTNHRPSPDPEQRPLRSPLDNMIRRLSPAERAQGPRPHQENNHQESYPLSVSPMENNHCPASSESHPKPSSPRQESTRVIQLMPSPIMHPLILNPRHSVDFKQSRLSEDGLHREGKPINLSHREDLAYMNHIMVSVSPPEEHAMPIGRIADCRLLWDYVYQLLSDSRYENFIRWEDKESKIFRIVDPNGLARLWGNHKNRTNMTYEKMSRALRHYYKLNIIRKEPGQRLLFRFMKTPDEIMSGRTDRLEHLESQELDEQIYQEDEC
# ELF4, sequence (Q99607 whole entry): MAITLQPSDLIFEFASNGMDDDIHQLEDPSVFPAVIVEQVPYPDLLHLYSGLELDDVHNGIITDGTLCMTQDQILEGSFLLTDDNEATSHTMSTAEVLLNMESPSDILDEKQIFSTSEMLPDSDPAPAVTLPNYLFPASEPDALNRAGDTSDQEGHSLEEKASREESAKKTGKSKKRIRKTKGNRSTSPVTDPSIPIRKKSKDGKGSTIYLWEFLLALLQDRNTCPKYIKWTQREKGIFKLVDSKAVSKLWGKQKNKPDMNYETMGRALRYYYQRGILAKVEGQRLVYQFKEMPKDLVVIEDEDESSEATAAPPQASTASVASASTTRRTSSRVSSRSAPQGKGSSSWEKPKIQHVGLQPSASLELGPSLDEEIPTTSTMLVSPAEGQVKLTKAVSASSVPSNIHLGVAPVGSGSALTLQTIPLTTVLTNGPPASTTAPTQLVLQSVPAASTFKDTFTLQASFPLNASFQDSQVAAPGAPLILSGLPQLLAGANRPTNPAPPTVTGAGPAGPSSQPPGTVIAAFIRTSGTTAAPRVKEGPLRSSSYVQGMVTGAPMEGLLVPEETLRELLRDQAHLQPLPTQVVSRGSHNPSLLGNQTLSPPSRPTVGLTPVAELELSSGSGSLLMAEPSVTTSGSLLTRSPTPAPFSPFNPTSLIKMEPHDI
# ETV5, sequence (P41161 whole entry): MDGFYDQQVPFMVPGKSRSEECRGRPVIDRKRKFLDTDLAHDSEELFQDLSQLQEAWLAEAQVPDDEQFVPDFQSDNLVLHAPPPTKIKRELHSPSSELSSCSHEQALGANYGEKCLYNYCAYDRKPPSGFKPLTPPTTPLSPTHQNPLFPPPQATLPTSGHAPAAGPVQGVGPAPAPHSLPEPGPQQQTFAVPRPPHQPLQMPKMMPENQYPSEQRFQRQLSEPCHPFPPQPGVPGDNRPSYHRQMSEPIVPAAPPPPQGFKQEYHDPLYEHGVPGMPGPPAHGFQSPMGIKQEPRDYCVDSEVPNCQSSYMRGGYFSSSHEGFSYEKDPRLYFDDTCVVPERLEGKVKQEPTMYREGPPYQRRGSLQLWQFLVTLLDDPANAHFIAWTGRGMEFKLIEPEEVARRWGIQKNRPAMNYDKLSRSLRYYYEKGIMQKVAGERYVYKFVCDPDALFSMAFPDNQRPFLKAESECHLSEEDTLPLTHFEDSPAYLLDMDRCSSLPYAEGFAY
# ETV1, sequence (P50549 whole entry): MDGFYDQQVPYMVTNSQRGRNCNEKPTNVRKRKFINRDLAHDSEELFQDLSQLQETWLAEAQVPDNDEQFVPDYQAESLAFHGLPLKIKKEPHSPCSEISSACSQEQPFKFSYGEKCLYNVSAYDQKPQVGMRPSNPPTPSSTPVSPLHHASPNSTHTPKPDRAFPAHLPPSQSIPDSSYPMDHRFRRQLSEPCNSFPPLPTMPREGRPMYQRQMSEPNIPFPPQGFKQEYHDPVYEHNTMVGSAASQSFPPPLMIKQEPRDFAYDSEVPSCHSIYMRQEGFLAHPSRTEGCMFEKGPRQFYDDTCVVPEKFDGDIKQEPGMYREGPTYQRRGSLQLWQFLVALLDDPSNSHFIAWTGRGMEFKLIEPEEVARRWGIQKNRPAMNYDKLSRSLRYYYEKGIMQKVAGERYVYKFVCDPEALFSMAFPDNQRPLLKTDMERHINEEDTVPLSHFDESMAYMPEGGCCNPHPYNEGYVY
sequence,measurement,setting,value
ACTCCT,binding signal,FEV,"1.47 fold enrichment (6-mer frequency, TF over GST control)"
same,binding signal,ETV5,"1.38 fold enrichment (6-mer frequency, TF over GST control)"
same,binding signal,HSF1,"1.36 fold enrichment (6-mer frequency, TF over GST control)"
same,binding signal,SPIC,"1.54 fold enrichment (6-mer frequency, TF over GST control)"
same,binding signal,ELF4,"1.59 fold enrichment (6-mer frequency, TF over GST control)"
same,binding signal,ELK4,"1.54 fold enrichment (6-mer frequency, TF over GST control)"
same,binding signal,ETV2,"1.38 fold enrichment (6-mer frequency, TF over GST control)"
same,binding signal,ELF3,"1.3 fold enrichment (6-mer frequency, TF over GST control)"
same,binding signal,CRX,"1.32 fold enrichment (6-mer frequency, TF over GST control)"
same,binding signal,ETV1,"1.41 fold enrichment (6-mer frequency, TF over GST control)"
same,binding signal,ERF,"1.45 fold enrichment (6-mer frequency, TF over GST control)"
same,binding signal,ETV3L,"1.54 fold enrichment (6-mer frequency, TF over GST control)"
same,binding signal,ETS2,"1.52 fold enrichment (6-mer frequency, TF over GST control)"
same,binding signal,SPDEF,"1.42 fold enrichment (6-mer frequency, TF over GST control)"
same,binding signal,ETV7,"1.52 fold enrichment (6-mer frequency, TF over GST control)"
same,binding signal,ELF5,"1.42 fold enrichment (6-mer frequency, TF over GST control)"
same,binding signal,ETV3,"1.43 fold enrichment (6-mer frequency, TF over GST control)"
same,binding signal,ETV6,"1.42 fold enrichment (6-mer frequency, TF over GST control)"
